# Source: PMC7862700, “An all-to-all approach to the identification of sequence-specific readers for epigenetic DNA modifications on cytosine”
# What was measured:
# Assay in all cases: DAPPL (digital affinity profiling via proximity ligation, sequencing); 10 mM Tris-HCl pH 7.5, 50 mM NaCl, 1 mM DTT, 4% glycerol, room temperature, 30 min; GST-TFs on glutathione beads, 16-mer random dsDNA library, 0.1% formaldehyde crosslink after washing; high values mean tight binding
# FEV = molecular target: T1, FEV (Homo sapiens, UniProt Q99581 1-238); conditions: protein: recombinant; tags: N-terminal GST; dsDNA, one strand shown
# T1 sequence: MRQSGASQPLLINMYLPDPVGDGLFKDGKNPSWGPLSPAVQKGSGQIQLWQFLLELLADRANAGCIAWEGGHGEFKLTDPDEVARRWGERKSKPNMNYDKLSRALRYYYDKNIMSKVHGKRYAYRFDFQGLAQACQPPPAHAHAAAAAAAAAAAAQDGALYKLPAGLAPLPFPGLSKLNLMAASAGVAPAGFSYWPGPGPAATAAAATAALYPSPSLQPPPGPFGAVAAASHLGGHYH
# Outline: (§1)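 Binding signal is given per hexamer as its read frequency for a factor divided by its frequency in the tag-only sample. GST-fused human transcription factors were expressed in yeast, captured on glutathione beads, barcoded with DNA and pooled with that sample, then incubated with 200 nmole of a 16-mer random double-stranded DNA library in Tris/NaCl/DTT/glycerol buffer for 30 min at room temperature. The pools were then washed, crosslinked, proximity-ligated, amplified by PCR and sequenced on an Illumina NextSeq500.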
# ETV5 = ETV5 (Homo sapiens, UniProt P41161 1-510); conditions: protein: recombinant; tags: N-terminal GST; dsDNA, one strand shown
# ETV5, sequence (P41161 whole entry): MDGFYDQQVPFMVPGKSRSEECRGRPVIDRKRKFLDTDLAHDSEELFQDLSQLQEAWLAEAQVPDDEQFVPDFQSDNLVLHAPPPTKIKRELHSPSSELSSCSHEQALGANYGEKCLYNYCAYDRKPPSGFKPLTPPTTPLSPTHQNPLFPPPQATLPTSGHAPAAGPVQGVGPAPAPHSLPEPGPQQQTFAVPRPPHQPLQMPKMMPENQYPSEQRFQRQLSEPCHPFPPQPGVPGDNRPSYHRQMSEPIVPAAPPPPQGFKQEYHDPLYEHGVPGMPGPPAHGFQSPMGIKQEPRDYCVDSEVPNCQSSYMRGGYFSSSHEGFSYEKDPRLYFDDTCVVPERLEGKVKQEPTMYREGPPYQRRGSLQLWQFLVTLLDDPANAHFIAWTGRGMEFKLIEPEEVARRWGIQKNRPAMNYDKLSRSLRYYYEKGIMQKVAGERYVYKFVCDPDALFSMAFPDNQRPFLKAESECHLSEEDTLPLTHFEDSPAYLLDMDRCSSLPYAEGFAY
# Outline: as §1
# HSF1 = HSF1 (Homo sapiens, UniProt Q00613 1-529); conditions: protein: recombinant; tags: N-terminal GST; chain copies: 3; dsDNA, one strand shown
# HSF1, sequence (Q00613 whole entry): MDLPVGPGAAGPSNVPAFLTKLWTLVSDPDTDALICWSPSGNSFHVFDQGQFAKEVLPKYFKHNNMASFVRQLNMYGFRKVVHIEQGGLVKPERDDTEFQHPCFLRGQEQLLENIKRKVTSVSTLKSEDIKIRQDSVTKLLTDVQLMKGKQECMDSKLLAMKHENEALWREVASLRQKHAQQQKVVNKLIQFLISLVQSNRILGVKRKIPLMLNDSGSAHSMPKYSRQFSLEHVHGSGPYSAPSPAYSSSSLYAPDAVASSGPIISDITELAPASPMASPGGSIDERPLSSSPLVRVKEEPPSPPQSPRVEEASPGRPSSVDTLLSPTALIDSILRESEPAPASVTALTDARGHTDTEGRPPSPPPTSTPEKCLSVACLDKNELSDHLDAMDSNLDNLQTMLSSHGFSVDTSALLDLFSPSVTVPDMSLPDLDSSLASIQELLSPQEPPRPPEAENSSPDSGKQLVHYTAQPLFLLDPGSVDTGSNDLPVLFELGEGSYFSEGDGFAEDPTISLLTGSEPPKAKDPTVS
# Outline: as §1
# SPIC = molecular target: T2, SPIC (Homo sapiens, UniProt Q8N5J4 1-248); conditions: protein: recombinant; tags: N-terminal GST; dsDNA, one strand shown
# T2 sequence: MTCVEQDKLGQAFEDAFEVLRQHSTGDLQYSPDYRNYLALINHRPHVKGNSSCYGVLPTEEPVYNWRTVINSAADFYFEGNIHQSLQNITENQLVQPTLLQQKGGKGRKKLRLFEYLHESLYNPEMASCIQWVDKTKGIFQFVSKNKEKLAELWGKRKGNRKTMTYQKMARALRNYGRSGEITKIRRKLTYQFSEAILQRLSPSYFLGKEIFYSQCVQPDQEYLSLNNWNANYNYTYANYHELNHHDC
# Outline: as §1
# ELF4 = ELF4 (Homo sapiens, UniProt Q99607 1-663); conditions: protein: recombinant; tags: N-terminal GST; dsDNA, one strand shown
# ELF4, sequence (Q99607 whole entry): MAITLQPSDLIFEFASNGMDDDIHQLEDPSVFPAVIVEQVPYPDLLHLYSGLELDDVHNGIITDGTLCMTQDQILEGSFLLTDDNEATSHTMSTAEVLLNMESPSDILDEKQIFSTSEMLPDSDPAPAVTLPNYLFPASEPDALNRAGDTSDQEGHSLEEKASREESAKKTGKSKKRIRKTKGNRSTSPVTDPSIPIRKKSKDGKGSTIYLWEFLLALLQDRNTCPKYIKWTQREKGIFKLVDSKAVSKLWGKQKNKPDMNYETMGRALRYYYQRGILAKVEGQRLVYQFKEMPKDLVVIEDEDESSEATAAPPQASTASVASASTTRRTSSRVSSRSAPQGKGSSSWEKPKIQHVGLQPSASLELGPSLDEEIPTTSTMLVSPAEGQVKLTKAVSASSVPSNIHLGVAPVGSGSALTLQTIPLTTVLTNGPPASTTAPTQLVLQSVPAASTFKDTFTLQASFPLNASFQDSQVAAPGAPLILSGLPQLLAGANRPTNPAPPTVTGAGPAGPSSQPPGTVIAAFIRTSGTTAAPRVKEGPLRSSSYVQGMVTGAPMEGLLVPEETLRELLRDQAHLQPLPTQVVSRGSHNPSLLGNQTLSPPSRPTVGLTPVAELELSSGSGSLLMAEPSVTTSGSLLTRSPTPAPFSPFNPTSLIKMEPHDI
# Outline: as §1
# ELK4 = molecular target: T3, ELK4 (Homo sapiens, UniProt P28324-2 1-405); conditions: protein: recombinant; tags: N-terminal GST; dsDNA, one strand shown
# T3 sequence: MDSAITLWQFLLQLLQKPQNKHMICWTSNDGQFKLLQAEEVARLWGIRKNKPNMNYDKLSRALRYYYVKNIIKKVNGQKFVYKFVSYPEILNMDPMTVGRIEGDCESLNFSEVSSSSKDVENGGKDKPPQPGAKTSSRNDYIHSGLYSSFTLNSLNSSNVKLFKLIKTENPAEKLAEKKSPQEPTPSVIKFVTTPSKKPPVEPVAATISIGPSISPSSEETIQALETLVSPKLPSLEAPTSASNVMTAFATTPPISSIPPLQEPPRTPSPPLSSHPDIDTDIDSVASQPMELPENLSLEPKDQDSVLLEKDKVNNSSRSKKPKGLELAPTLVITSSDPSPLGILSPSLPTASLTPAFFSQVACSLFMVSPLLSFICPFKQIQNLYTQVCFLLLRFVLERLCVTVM
# Outline: as §1
# ETV2 = molecular target: T4, ETV2 (Homo sapiens, UniProt O00321 1-342); conditions: protein: recombinant; tags: N-terminal GST; dsDNA, one strand shown
# T4 sequence: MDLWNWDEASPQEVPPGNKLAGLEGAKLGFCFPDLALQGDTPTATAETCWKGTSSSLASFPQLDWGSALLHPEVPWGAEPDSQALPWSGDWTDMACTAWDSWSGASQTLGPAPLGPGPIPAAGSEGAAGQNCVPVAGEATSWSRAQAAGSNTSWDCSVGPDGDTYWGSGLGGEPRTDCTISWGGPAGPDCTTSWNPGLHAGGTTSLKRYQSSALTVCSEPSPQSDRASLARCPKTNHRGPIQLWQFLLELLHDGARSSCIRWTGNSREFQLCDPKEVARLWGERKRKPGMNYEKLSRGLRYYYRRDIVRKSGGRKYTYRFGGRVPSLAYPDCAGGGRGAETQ
# Outline: as §1
# ELF3 = molecular target: T5, ELF3 (Homo sapiens, UniProt P78545 1-371); conditions: protein: recombinant; tags: N-terminal GST; dsDNA, one strand shown
# T5 sequence: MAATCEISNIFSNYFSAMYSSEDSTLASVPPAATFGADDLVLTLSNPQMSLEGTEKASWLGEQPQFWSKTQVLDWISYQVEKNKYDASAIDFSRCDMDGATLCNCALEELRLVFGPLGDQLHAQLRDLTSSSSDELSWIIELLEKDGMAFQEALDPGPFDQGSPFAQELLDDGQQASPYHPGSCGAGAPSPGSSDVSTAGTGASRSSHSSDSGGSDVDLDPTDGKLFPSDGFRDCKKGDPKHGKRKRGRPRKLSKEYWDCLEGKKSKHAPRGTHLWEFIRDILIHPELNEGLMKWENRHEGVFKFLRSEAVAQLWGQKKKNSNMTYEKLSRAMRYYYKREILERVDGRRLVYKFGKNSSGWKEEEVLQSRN
# Outline: as §1
# CRX = CRX (Homo sapiens, UniProt O43186 1-299); conditions: protein: recombinant; tags: N-terminal GST; dsDNA, one strand shown
# CRX, sequence (O43186 whole entry): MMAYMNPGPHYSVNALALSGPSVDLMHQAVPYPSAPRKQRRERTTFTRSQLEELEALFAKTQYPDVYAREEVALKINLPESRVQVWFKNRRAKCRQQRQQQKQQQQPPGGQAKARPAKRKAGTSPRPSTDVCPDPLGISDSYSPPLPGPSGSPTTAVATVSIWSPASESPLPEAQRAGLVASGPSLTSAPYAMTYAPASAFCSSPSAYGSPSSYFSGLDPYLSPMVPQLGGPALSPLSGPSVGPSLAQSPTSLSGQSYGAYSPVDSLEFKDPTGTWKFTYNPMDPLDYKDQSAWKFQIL
# Outline: as §1
# ETV1 = ETV1 (Homo sapiens, UniProt P50549 1-477); conditions: protein: recombinant; tags: N-terminal GST; dsDNA, one strand shown
# ETV1, sequence (P50549 whole entry): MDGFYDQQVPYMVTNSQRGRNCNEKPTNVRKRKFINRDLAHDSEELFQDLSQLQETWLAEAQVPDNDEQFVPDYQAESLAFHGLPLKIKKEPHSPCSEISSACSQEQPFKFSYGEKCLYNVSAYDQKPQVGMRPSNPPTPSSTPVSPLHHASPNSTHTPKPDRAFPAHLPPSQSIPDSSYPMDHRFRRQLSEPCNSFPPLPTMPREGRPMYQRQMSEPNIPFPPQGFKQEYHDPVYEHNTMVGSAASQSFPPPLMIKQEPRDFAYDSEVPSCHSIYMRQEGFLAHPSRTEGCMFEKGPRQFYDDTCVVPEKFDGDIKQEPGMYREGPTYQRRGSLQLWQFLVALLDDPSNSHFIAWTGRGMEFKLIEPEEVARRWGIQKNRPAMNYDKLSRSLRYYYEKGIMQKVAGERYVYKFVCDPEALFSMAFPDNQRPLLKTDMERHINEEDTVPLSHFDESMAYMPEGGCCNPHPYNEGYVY
# Outline: as §1
# ERF = molecular target: T6, ERF (Homo sapiens, UniProt P50548 1-548); conditions: protein: recombinant; tags: N-terminal GST; dsDNA, one strand shown
# T6 sequence: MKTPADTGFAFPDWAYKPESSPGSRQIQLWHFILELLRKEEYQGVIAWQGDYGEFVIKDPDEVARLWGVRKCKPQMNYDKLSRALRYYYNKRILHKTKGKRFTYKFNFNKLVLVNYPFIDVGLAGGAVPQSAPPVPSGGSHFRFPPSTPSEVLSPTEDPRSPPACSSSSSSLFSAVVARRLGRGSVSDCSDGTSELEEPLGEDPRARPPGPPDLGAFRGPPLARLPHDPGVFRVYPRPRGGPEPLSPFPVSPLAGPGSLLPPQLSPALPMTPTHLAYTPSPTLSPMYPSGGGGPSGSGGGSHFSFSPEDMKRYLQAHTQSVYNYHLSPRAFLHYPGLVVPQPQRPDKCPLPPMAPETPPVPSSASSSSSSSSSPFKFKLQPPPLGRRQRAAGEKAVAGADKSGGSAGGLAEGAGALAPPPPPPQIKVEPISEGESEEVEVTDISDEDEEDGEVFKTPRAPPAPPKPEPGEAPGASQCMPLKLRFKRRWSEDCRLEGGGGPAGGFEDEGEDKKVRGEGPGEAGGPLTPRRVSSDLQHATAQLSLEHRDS
# Outline: as §1
# ETV3L = molecular target: T7, ETV3L (Homo sapiens, UniProt Q6ZN32 1-361); conditions: protein: recombinant; tags: N-terminal GST; dsDNA, one strand shown
# T7 sequence: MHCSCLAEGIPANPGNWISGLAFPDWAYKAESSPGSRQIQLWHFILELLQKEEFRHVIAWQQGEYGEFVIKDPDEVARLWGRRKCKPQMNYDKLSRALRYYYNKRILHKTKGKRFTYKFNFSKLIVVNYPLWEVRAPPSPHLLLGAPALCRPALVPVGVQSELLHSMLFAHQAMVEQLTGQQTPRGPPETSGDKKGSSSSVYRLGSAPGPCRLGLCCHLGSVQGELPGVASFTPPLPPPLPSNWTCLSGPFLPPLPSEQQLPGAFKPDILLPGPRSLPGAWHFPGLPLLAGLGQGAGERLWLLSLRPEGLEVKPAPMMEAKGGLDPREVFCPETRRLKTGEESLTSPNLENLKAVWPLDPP
# Outline: as §1
# ETS2 = molecular target: T8, ETS2 (Homo sapiens, UniProt P15036 1-469); conditions: protein: recombinant; tags: N-terminal GST; dsDNA, one strand shown
# T8 sequence: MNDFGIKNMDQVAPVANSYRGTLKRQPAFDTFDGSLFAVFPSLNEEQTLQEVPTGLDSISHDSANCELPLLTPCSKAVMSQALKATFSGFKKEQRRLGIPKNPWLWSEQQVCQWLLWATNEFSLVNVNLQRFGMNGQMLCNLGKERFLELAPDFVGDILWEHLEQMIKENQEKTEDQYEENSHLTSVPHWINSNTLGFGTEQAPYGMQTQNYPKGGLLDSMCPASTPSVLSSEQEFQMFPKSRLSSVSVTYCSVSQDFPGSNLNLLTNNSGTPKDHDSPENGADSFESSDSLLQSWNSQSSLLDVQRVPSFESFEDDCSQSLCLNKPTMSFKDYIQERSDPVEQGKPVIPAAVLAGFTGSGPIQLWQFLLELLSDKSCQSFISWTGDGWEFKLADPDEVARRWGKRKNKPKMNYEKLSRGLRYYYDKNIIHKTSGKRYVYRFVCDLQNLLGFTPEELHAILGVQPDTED
# Outline: as §1
# SPDEF = molecular target: T9, SPDEF (Homo sapiens, UniProt O95238 1-335); conditions: protein: recombinant; tags: N-terminal GST; dsDNA, one strand shown
# T9 sequence: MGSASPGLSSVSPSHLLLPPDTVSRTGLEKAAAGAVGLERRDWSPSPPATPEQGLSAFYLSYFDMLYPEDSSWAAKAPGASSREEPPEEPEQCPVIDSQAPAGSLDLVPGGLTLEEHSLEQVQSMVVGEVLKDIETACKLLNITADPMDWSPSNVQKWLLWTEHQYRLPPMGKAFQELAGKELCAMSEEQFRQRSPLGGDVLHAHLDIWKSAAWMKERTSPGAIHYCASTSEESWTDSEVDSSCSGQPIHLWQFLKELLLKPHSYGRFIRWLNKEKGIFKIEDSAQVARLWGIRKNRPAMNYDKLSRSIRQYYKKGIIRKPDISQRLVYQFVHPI
# Outline: as §1
# ETV7 = molecular target: T10, ETV7 (Homo sapiens, UniProt Q9Y603 1-341); conditions: protein: recombinant; tags: N-terminal GST; dsDNA, one strand shown
# T10 sequence: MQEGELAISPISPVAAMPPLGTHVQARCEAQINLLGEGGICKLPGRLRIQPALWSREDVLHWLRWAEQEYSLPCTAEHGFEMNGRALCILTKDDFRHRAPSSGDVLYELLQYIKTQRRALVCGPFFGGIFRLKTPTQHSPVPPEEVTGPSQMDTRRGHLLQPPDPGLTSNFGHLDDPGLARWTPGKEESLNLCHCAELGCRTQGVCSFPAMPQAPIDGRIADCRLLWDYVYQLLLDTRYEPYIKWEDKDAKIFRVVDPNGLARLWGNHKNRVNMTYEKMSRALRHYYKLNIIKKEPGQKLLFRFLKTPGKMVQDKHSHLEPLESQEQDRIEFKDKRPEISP
# Outline: as §1
# ELF5 = molecular target: T11, ELF5 (Homo sapiens, UniProt Q9UKW6-2 1-255); conditions: protein: recombinant; tags: N-terminal GST; dsDNA, one strand shown
# T11 sequence: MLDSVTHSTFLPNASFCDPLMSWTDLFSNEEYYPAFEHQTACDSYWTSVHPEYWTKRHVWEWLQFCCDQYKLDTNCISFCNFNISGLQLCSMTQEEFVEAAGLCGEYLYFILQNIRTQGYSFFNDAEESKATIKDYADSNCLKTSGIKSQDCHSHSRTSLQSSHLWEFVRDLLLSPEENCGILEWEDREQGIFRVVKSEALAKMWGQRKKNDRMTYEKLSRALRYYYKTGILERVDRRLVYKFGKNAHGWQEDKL
# Outline: as §1
# ETV3 = molecular target: T12, ETV3 (Homo sapiens, UniProt P41162-2 1-143); conditions: protein: recombinant; tags: N-terminal GST; dsDNA, one strand shown
# T12 sequence: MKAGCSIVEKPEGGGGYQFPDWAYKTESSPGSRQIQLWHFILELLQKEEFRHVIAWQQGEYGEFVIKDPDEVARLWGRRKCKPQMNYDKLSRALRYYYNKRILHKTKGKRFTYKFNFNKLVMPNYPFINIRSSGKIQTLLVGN
# Outline: as §1
# ETV6 = ETV6 (Homo sapiens, UniProt P41212 1-452); conditions: protein: recombinant; tags: N-terminal GST; dsDNA, one strand shown
# ETV6, sequence (P41212 whole entry): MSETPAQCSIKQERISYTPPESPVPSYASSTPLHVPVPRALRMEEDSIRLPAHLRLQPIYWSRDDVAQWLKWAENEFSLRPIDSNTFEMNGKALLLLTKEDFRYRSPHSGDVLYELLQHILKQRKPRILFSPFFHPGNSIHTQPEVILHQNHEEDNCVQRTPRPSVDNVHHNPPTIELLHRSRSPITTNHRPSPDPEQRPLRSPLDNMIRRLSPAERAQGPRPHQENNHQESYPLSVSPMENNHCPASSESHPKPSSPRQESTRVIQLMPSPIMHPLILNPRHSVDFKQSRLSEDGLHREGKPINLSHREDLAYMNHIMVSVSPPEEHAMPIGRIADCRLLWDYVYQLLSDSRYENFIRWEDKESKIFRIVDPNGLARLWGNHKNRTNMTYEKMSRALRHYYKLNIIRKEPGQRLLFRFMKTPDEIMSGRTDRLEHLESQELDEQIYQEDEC
# Outline: as §1
sequence,measurement,setting,value
CATCTC,binding signal,FEV,"1.2 fold enrichment (6-mer frequency, TF over GST control)"
same,binding signal,ETV5,"1.29 fold enrichment (6-mer frequency, TF over GST control)"
same,binding signal,HSF1,"1.26 fold enrichment (6-mer frequency, TF over GST control)"
same,binding signal,SPIC,"1.46 fold enrichment (6-mer frequency, TF over GST control)"
same,binding signal,ELF4,"1.26 fold enrichment (6-mer frequency, TF over GST control)"
same,binding signal,ELK4,"1.42 fold enrichment (6-mer frequency, TF over GST control)"
same,binding signal,ETV2,"1.4 fold enrichment (6-mer frequency, TF over GST control)"
same,binding signal,ELF3,"1.23 fold enrichment (6-mer frequency, TF over GST control)"
same,binding signal,CRX,"1.16 fold enrichment (6-mer frequency, TF over GST control)"
same,binding signal,ETV1,"1.26 fold enrichment (6-mer frequency, TF over GST control)"
same,binding signal,ERF,"1.25 fold enrichment (6-mer frequency, TF over GST control)"
same,binding signal,ETV3L,"1.32 fold enrichment (6-mer frequency, TF over GST control)"
same,binding signal,ETS2,"1.36 fold enrichment (6-mer frequency, TF over GST control)"
same,binding signal,SPDEF,"1.24 fold enrichment (6-mer frequency, TF over GST control)"
same,binding signal,ETV7,"1.15 fold enrichment (6-mer frequency, TF over GST control)"
same,binding signal,ELF5,"1.22 fold enrichment (6-mer frequency, TF over GST control)"
same,binding signal,ETV3,"1.29 fold enrichment (6-mer frequency, TF over GST control)"
same,binding signal,ETV6,"1.26 fold enrichment (6-mer frequency, TF over GST control)"
